Screening results from PubChem BioAssay.
Sampled rows, rich in hits. Any-hit rate of the full collection: about 7.5%.
Vaccinia Venus = qHTS for Stage-Specific Inhibitors of Vaccinia Orthopoxvirus: Venus Reporter Primary qHTS; Vaccinia virus Venus reporter expression, fluorescence; Potency, µM (series often up to 36.5 µM), for the others: at the top dose activity change, negative = inhibition, most hits filed as inhibitors; 0.46% of 330,000 active; AID 720580, 2013; calls by dose curve; tested in A549 cells; note: potency is the fitted concentration of half-maximal effect; nearly all actives have a fitted effect of over 30% in size
HCV inhibitor = qHTS Assay for Inhibitors of Hepatitis C Virus (HCV) | Potency, µM (doses to about 41.8 µM), without a hit: top-dose activity change, negative = inhibition, most hits filed as inhibitors | 3.4% of 340,000 active | Huh7.5.1 HCVcc-Cre infection, luciferase reporter, 44 h | AID 651820, 2012; note: potency is the fitted concentration of half-maximal effect
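Seed cells (1,000/well) for 4 h; treat with compound and infect with HCVcc-Cre, moi about 0.5. Incubate 44 h, then detect luciferase activity.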
Vaccinia mCherry = qHTS for Stage-Specific Inhibitors of Vaccinia Orthopoxvirus: mCherry Reporter Primary qHTS; AID 720579, 2013; Potency, µM (top dose mostly 36.5 µM), without a hit: top-dose activity change, negative = inhibition, most hits filed as inhibitors; Vaccinia virus mCherry reporter infection, fluorescence; 0.63% of 310,000 active; calls by dose curve; tested in A549 cells; note: potency is the fitted concentration of half-maximal effect; nearly all actives have a fitted effect of over 35% in size
HCMV antiviral = qHTS Assay for inhibitors of the human cytomegalovirus (HCMV); 4.5% of 410,000 active; HFF cells, HCMV-luciferase reporter, 72 h; hits give low values; AID 1259415, 2018; activity change, negative = inhibition, % at 57.5 µM; in the data active = activity change below about -60%; inconclusive = no clear call, values can overlap the other calls; inactive = above about -39%
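Two compound doses tested in HFFs infected with HCMV-luciferase, MOI 1 PFU/cell, 72 h at 37C. Lysate luminescence read with OneGlo; data normalized against buffer-only and 10uM Salinomycin inhibitor controls.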
FBPA Giardia inh = qHTS Assay for Inhibitors of Fructose-1,6-bisphosphate Aldolase from Giardia Lamblia | A8B2U2 | purified Giardia FBPA | Potency, µM (series often up to 59.6 µM), inactives show at the highest dose activity, negative = inhibition, usual class: inhibitors | 0.71% of 290,000 active; note: potency is the fitted concentration of half-maximal effect; nearly all actives have a fitted effect of over 55% in size
Target sequence (A8B2U2 whole entry, looked up): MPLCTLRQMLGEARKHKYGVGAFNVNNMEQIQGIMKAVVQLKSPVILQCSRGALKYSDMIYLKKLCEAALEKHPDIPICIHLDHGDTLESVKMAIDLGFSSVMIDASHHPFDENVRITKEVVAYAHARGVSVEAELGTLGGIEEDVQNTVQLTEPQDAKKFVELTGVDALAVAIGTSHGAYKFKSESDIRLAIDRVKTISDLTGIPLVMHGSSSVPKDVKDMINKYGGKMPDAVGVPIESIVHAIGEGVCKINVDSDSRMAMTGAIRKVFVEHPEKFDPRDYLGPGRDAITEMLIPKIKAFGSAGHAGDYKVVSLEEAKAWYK
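Giardia FBPA (40 nM reagent) was preincubated 10 min at RT with compound (up to 57.5 uM final), then substrate plus GAPDH/TPI/NAD/arsenate coupling system with diaphorase/resazurin was added; resorufin fluorescence (525/598 nm) was read after 20 min.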
FMDV inh = High Throughput Screening for Foot and Mouth Disease Virus Antivirals | FMDV antiviral cell-based qHTS | Potency, µM (highest dose often 57.9 µM), for the others: at the top dose activity change, negative = inhibition, hits mostly inhibitors | 1.2% of 410,000 active; calls by dose curve; tested in HEK293T cells; note: read-out not given here; potency is the fitted concentration of half-maximal effect; nearly all actives have a fitted effect of over 45% in size
Numbers without * were called inactive; i = inactive; ? = inconclusive; · = no result shown; ! = not confirmed by another sample; [ ] = remark or other dose. Unless noted, calls come from the whole dose curve; as a rule, active = well fitted curve in the direction sought with a large enough effect; inconclusive = small, poorly fitted or top-dose-only effect, or another doubt; inactive = no such curve, though single readings can be large; an effect the other way counts as inactive or inconclusive. % is set by controls: 0 for no effect and ±100 for the full control effect.

SMILES	Vaccinia Venus	HCV inhibitor	Vaccinia mCherry	HCMV antiviral	FBPA Giardia inh	FMDV inh
COC(=O)c1cc(NC(=O)c2cc(-c3ccc(C(F)(F)F)cc3)oc2C(F)(F)F)ccc1N1CCOCC1	-14%	3.5µM*	-17%	-94*	-13%	?
CCC(C)NC(=O)C1=CCN(S(=O)(=O)c2ccc(C)cc2)CC1 (stereo not given)	·	16%	·	-32	2%	-3%
OC(c1ccc(Cl)cc1)c1ncc(-c2cccc(F)c2)[nH]1 (stereo not given)	-10%	·	i	0	·	50%
Cc1c(C(=O)N(C)C2CCOC2)sc2ncnc(NCc3ccc4c(c3)OCO4)c12 (stereo not given)	5%	·	-12%	·	·	11%
CCOC(=O)C1=C(C)N(c2ccccc2)C(=O)/C1=C\c1ccc(O)c(OC)c1	-6%	-12%	?	-17	18µM*	?
COc1cccc(Cn2c(CNS(=O)(=O)c3ccc(F)c(Cl)c3)nc3cccnc32)c1	-17%	·	?	-14	·	46%
CC(=O)c1cc2c(cc1NC(=O)CCc1ccccc1)OCO2	-14%	?	-21%	5	-16%	1%
CC(C)N=c1cc2n(-c3ccc(Cl)cc3)c3ccccc3nc-2cc1Nc1ccc(Cl)cc1	?	-12%	i	-64*	-1%[21.7 µM]	-14%
CCCN(CCC)CCNC(=O)c1cc2c(-c3ccc(Cl)cc3)nn(C)c2s1	?	8.9µM*	?	?	3%	?
CCOc1ccc(-c2c(C)nn3c(C)c(C(=O)Nc4cccc(Cl)c4C)cnc23)cc1OCC	0%	·	7%	-15	·	?
COc1ccc(/C=C/C(=O)NC(C)CCc2ccccc2)cc1 (stereo not given)	-4%	-2%	-20%	-60*	-6%	7%
O=C(NCc1ccncc1)c1ccc(-c2ccc(F)c(F)c2)c2ccoc12	?	·	-9%	-73*	·	?
COc1ccc(CCNC(=O)c2cc3c(=O)n4cccc(C)c4nc3n(Cc3ccco3)c2=N)cc1OC	-8%	11µM*	i	-28	-11%	?
O=C(Nc1cccc(C(=O)O)c1)Nc1ccccc1Cl	-13%	6%	-1%	-10	13%	10µM*
Cc1ccc(/C=C/C(=O)OCC(=O)Nc2ccccc2Sc2ccccc2)cc1	-10%	24%	i	-22	-2%	-9%
O=C(NNC(=S)Nc1ccc(Cl)cc1Cl)c1ccncc1	-4%	14%	i	-2	?	30%
O=C(c1ccccc1[N+](=O)[O-])N1CCC[C@@H]1c1noc2ccccc12	·	·	·	-62*	·	·
O=C(N/N=C/c1ccc2c(c1)OCO2)c1ccc2c(c1)OCO2	-13%	-9%	?	12	8%	9%
CCN(CC)S(=O)(=O)c1cc(NC(=O)c2ccc3c(c2)NC(=O)C(C)S3)ccc1C (stereo not given)	·	4µM*	·	-80*	·	25µM*
CC1(C)CC(=O)C(C=NCCN2CCN(CC(=O)Nc3ccc(Cl)cc3)CC2)=C(O)C1	·	13µM*	·	-8	3%	-13%
O=C(N/C(=C\c1ccc([N+](=O)[O-])cc1)C(=O)N1CCOCC1)c1ccco1	-2%	-7%	-3%	35	4%	-1%
Cc1nn2c(N3CCOCC3)cc(C(C)(C)C)nc2c1-c1ccccc1	·	-7%	·	31	10%	-13%
CCOCCCn1c(=N)c(C(=O)NC(C)c2ccccc2)cc2c(=O)n3cccc(C)c3nc21 (stereo not given)	-20%	·	-12%	-73*	·	?
COc1ccc(CN(CC(O)COCc2ccccc2)S(=O)(=O)c2ccccc2Br)cc1OC (stereo not given)	?	11µM*	i	-22	·	-8%
C=C(C)CSc1cc(C)nc2c(-c3ccccc3)c(C)nn12	·	?	·	-85*	2%	-1%
Cc1nn(-c2ccccc2)c2sc(C(=O)NC3CC3)cc12	·	13µM*	·	47	1%	29%
O=C(NCCc1ccccc1)C1(S(=O)(=O)c2ccc(Cl)cc2)CC1	-8%	16%	-4%	-32	9%	-4%
CC(C)(C)c1cc(C(=O)/C=C/c2ccc(C(=O)O)cc2)cc(C(C)(C)C)c1	·	·	·	·	?	25µM*
COC(=O)C1C2OC(C(Br)C2Br)C1C(=O)OC (stereo not given)	-3%	·	-13%	18	·	-6%
